Rows were chosen to be rich in hits. Some 0.57% of all compounds tested hit in one or more screens of this group.
TcdB inh: blocks C. difficile toxin B glycohydrolase activity | TcdB glycohydrolase enzymatic assay, plate reader | P18177 | hit rate 0.24% among 350,000 | inhibition, % at 9.99 µM; in the data active = inhibition above about 10%
Mtb BioA inh: blocks M. tuberculosis BioA enzyme activity. purified M. tuberculosis BioA enzyme, plate reader. inhibition, % at 9.99 µM. AID 602481. hit rate 0.096% among 360,000; in the data active = inhibition above about 40%
Y pestis TopoI: Y. pestis Topo-I inhibition via cleavage products. hit rate 0.064% among 360,000. AID 504884. Y. pestis Topo-I cleavage product accumulation, plate reader. activity, % at 10 µM; in the data active = activity above about 50%, passing the limit was not always enough
PrP 5UTR inh: inhibition of PrP 5' UTR reporter expression | AID 488862 | inhibition, % (no concentration beside the values) | cell-based PrP 5' UTR mRNA reporter, plate reader | hit rate 0.35% among 340,000; in the data active = inhibition above about 52%; also: 0 = median of the neutral control wells
Active calls of the source: *; . = no result shown; + = active, no number.

SMILES	TcdB inh	Mtb BioA inh	Y pestis TopoI	PrP 5UTR inh
Cc1ccc(C)c2c1cc(C)c1nnc(SCC(=O)NCc3ccc4c(c3)OCO4)n12	10*	.	24	-8
C[C@@H]1CN([C@H](C)CO)C(=O)Cc2cc(NC(=O)NC3CCCCC3)ccc2O[C@@H]1CN(C)Cc1ccc2c(c1)OCO2	0	2	.	.
COc1cccc(C=O)c1OCCN1C(=O)c2ccccc2C1=O	-5	65*	1	-22
CC1CCN(c2oc(Cc3cccc4ccccc34)nc2C#N)CC1	.	-1	55*	-7
CC=Cc1ccc2n(c1=O)C[C@@H]1[C@@H](CO)[C@H](C(=O)N3CCc4ccccc4C3)N(C)[C@H]21 (mixture of isomers)	-9	.	.	.
COc1ccc(N=Nc2ccc(N)nc2N)cc1	0	0	-13	-60
C[C@H](CO)N1C[C@H](C)[C@@H](CN(C)S(=O)(=O)c2ccccc2)OCCCC[C@H](C)Oc2ccc(NS(=O)(=O)c3cn(C)cn3)cc2C1=O	1	0	.	.
Cc1ccc(NS(=O)(=O)c2ccc(-c3cnc(C4CC4)o3)cc2)cc1	0	-3	9	-33
Cc1ccc(C(=O)C(C)OC(=O)C2CCN(c3ccc(C(F)(F)F)cn3)CC2)cc1 (stereo unspecified)	3	.	55*	-18
Clc1ccc(-c2nc(-c3ccccn3)no2)cc1Cl	.	-2	-6	-19
O=C(NCc1ccc(Cl)cc1)C1CCN(S(=O)(=O)c2cccnc2)CC1	-7	0	-2	-8
O=C(COC(=O)CNS(=O)(=O)c1ccc2ccccc2c1)Nc1ccccc1Sc1ccccc1	0	.	62*	-10
COc1cc(/C=N/NC(=O)C2(O)c3ccccc3-c3ccccc32)ccc1O	10*	0	-5	2
CC(OC(=O)[C@@H](NC(=O)OCc1ccccc1)C(C)C)C(=O)Nc1ccc(N2CCOCC2)cc1 (stereo partly specified)	11*	-2	-3	11
COc1ccc(/C=N/Nc2nnc(C)n2N)cc1OC(C)=O	0	0	-9	-17
CO[C@@H]1CN(C)C(=O)c2cc(NC(=O)C3CCOCC3)ccc2OC[C@@H](C)N(Cc2cccnc2)C[C@H]1C	.	0	.	.
CCOCCCNC(=O)c1cc2c(s1)-c1ccccc1SC2	-7	-1	-1	-19
O=C(O)C1C(=O)NCC1c1ccccc1 (stereo unspecified)	24*	.	3	-13
COc1cccc(/C=N/Nc2ncnc3scc(-c4ccccc4)c23)c1O	.	.	67*	50
O=c1oc2ccccc2cc1-c1cn2cccnc2n1	.	0	-6	-20
CCS(=O)(=O)c1ccc2oc(Nc3ccc(C(C)(C)C)cc3)nc2c1	12*	0	-3	-16
Cc1ccccc1-c1cnc2c(c1)C(=O)N([C@@H](C)CO)C[C@H](C)[C@H](CN(C)CC1CCCCC1)O2	-1	1	.	.
C=CCCC1(CC)C(=O)NC(=S)NC1=O	0	.	3	-6
C[C@H]1CN([C@@H](C)CO)C(=O)c2cc(NC(=O)Cc3cn(C)c4ccccc34)ccc2O[C@H]1CN(C)C(=O)NC1CCCCC1	0	-1	.	.
C[N+]1(CCCCSc2ccc(O)cc2)CCCCC1	22*	-3	-7	-7
SMILES	TcdB inh	Mtb BioA inh	Y pestis TopoI	PrP 5UTR inh
Cc1c(NC(=O)CC#N)c(=O)n(-c2ccccc2)n1C	-1	0	.	.
COc1ccc2c3c([nH]c2c1)[C@H](CO)N(C(=O)CN1CCOCC1)CC31CCN(Cc2ccccc2)CC1	-4	.	.	.
O=C(CSc1nc2c(c(=O)n1-c1ccc(F)cc1)SCC2)N1CCCC1	.	26	4	-23
Cc1noc(C)c1COC(=O)Cc1ccc(Cl)cc1	.	1	12	-19
CC(=O)c1ccc(NC(=O)CNCC(c2ccccc2)N(C)C)cc1 (stereo unspecified)	15*	.	-3	-9
C=CCn1c(C)cc(C(=O)COC(=O)CCc2cc(OC)c(OC)c(OC)c2)c1C	12*	-1	16	-14
O=c1[nH][nH]c(C(F)(F)F)c1C=Nc1ccccc1	.	0	3	-2
Cc1[nH]ccc2c1[nH]c1cc(=O)ccc12	10*	-1	-12	2
O=c1[nH]nc(Cc2ccc(-c3ccc(Cl)cc3)o2)c2ccccc12	.	-2	68*	-3
Cc1ccc(NS(=O)(=O)c2ccc(C)c(NC(=S)NCCN3CCOCC3)c2)c(C)c1	16*	0	-12	-16
CN(C)C(=O)C[C@H]1C[C@@H]2c3cc(NC(=O)c4ccc5c(c4)OCO5)ccc3O[C@@H]2[C@@H](CO)O1	2	5	.	.
C[C@@H]1CN([C@H](C)CO)C(=O)c2cc(NC(=O)Nc3cccc4ccccc34)ccc2O[C@@H]1CN(C)C(=O)Nc1ccc(F)cc1	0	-2	.	.
Cc1cc(O)ccc1N=Cc1c(C(F)(F)F)[nH][nH]c1=O	15*	.	7	-19
O=C1CC(c2ccccc2)C(C(=O)O)N1 (stereo unspecified)	2	0	2	-16
O=C(COC(=O)C1CCN(c2ccc(C(F)(F)F)cn2)CC1)c1ccccc1Cl	6	0	52*	-21
CCCNC(=O)N1CC[C@@H]2[C@H]1c1cc(-c3ccccc3)ccc1N(C)[C@H]2CO	12*	.	.	.
CCc1ccc(C(=O)Nc2ccc(OC)c(S(=O)(=O)N3CCOCC3)c2)cc1	-2	.	3	-28
CN1C(=O)c2cc(NC(=O)C3CCCC3)ccc2OC[C@@H]2O[C@H](CC(=O)NCCc3ccncc3)CC[C@H]21	0	.	.	.
CC=Cc1ccc2n(c1=O)C[C@@H]1[C@@H](CO)[C@H](C(=O)NCC3CC3)N(C(C)=O)[C@H]21 (mixture of isomers)	1	.	.	.
Nc1ncc(S(=O)(=O)c2ccc([N+](=O)[O-])cc2)s1	11*	-1	5	-25
COc1cc(/C=N/NC(=O)Cn2nnc3ccccc32)ccc1O	12*	.	-6	5
COc1ccc(S(=O)(=O)N2CCC[C@H]2C(=O)N2CCC[C@H]2C(=O)NCc2ccccc2)cc1C	4	.	.	.
N#C/C(=C\c1cn(Cc2ccccc2F)c2ccccc12)C(=O)NCc1ccco1	.	.	83*	-16
CCOc1ccc(/C=C2/SC(=S)N(CCC(=O)Nc3ccc(C(=O)O)cc3)C2=O)cc1	-1	1	13	-23
Cc1ccn2c(=S)[nH]nc2c1	-2	-3	7	.
SMILES	TcdB inh	Mtb BioA inh	Y pestis TopoI	PrP 5UTR inh
Cn1c(SCC(=O)c2cc3ccccc3o2)nnc1-c1ccccc1	11*	2	9	-4
Cc1cc(NC(=O)CCCN2C(=O)c3cccc4cccc(c34)C2=O)no1	11*	.	0	-10
Cc1ccc(S(=O)(=O)Nc2ccc3c(c2)CC(=O)N([C@H](C)CO)C[C@H](C)[C@@H](CN(C)Cc2ccc4c(c2)OCO4)O3)cc1	1	-1	.	.
N#CC1=C(N)Oc2c(oc(CO)cc2=O)C1c1ccsc1 (stereo unspecified)	.	-2	6	-19
CC(/C=N/n1c(-c2ccncc2)n[nH]c1=S)=C\c1ccco1	19*	0	-5	-8
NNC(=O)CNC(=O)Nc1n[nH]c(=S)s1	10*	.	.	.
Brc1cc2[nH]cnc2c2ccccc12	5	0	-4	-12
COc1cc2[nH]c(=S)nc(NCCC(C)C)c2cc1OC	10*	.	-9	-13
CCN(CC)c1ncnc2scc(C3COc4ccccc4O3)c12 (stereo unspecified)	.	2	53*	-26
